# Source: ChEMBL document CHEMBL3988442, “University of Dundee, Small-Polar-MMV Screening Library” (2021)
# For part of these data: Potency and affinity values are given separately.
# Assays:
# Parameters in all cases: scale not given: direction of the effect not stated beside the values
# [1] = biological target: Protein translocase subunit SecA (Escherichia coli (strain K12)) (UniProt P10408); assay: Assay to Identify E. coli SecA ATPase Inhibitors; format: functional; settings: 30 µM
# [2] = biological target: T1, Ubiquitin-activating enzyme e1, putative (Leishmania donovani (strain BPK282A1)) (UniProt E9BSI1); assay: Leishmania donovani Ubiquitin Activating Enzyme (LdE1); format: functional; settings: 30 µM
# T1 sequence (whole entry): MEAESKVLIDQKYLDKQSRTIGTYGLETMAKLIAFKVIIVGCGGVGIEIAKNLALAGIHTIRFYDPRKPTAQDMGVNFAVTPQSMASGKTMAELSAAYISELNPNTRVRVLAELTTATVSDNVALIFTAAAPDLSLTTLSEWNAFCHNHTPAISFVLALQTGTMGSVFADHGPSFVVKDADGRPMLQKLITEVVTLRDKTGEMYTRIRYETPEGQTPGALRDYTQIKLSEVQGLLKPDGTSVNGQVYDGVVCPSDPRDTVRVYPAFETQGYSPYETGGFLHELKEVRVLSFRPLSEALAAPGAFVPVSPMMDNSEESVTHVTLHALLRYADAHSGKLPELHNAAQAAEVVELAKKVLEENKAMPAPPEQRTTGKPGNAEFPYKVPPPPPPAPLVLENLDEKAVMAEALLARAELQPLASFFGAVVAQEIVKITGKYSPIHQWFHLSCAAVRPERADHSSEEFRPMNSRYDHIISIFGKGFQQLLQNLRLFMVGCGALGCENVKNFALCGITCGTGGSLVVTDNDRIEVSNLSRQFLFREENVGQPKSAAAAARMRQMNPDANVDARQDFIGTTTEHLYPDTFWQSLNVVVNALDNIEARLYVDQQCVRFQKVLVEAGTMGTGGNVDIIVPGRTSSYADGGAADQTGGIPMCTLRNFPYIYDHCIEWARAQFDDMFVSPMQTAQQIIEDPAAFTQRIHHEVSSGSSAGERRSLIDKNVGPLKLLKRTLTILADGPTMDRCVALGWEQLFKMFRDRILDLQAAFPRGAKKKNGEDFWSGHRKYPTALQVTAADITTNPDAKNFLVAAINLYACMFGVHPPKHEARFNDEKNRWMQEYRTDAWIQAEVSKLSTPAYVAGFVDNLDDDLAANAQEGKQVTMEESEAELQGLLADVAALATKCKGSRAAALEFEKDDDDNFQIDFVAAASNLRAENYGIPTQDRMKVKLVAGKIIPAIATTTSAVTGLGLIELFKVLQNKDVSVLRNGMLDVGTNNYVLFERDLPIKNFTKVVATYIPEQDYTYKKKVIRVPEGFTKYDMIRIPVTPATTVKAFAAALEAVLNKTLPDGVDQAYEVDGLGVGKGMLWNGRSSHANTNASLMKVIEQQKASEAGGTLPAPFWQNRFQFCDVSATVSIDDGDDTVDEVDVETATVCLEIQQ
# [3] = biological target: Sialic acid-binding Ig-like lectin 9 (Homo sapiens) (UniProt Q9Y336); assay: Hs-Siglec9 ALPHAscreen SOP 20170721; settings: 10 µM
# Chain of Sialic acid-binding Ig-like lectin 9 (Homo sapiens) (Q9Y336 whole entry): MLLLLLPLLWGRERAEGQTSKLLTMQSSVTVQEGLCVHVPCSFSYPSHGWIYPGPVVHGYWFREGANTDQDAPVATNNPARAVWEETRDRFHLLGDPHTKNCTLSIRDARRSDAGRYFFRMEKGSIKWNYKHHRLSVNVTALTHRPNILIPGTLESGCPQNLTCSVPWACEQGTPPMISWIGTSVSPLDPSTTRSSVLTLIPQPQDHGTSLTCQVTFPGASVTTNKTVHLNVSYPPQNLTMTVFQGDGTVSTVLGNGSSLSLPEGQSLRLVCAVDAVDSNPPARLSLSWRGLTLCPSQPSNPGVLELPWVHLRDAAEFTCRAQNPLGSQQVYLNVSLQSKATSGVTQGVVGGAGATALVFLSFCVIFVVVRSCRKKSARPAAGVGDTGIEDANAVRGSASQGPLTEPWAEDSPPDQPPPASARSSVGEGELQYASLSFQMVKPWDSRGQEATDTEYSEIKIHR
# Trypanosoma cruzi = assay: Trypanosoma cruzi phosphomannomutase and mannose-1-phosphate guanylyltransferase assay; format: functional; settings: 10 µM
# [4] = biological target: T2, Arginase-2, mitochondrial (Homo sapiens) (UniProt P78540); assay: in vitro enzyme assay to detect the production of urea directly proportional to the activity of Arginase II; format: functional; settings: 33.3 µM; further: in the data most compounds retested in dose-response had high values
# T2 sequence (whole entry): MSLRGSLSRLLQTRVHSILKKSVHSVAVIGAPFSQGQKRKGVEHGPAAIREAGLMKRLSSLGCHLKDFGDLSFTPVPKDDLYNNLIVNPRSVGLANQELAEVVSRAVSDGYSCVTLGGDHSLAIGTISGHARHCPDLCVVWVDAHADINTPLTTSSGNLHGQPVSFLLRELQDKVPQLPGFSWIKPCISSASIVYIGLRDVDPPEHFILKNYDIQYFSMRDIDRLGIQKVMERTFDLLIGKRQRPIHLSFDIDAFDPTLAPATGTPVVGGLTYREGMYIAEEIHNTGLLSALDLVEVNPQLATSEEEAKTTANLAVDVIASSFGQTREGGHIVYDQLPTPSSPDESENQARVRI
# [5] = biological target: T3, Proteasome subunit beta (Trypanosoma cruzi) (UniProt O96673); assay: Trypanosoma cruzi proteasome chymotrypsin-like activity (TcProtChymo) assay.; further: in the data most compounds retested in dose-response had high values; format: functional; settings: 9.37 µM
# T3 sequence (whole entry): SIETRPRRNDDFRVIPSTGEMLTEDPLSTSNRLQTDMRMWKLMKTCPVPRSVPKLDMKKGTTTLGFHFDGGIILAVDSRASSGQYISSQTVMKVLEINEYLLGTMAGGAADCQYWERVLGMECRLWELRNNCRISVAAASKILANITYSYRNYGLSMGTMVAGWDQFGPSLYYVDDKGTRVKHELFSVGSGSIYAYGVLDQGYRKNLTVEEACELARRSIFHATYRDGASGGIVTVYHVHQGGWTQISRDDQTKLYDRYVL
# Homo sapiens = species on record: Homo sapiens; assay: To identify inhibition of the IFN signalling (Jak-Stat) pathway via expression of an eGFP reporter gene under the control of an IFN-stimulated response element (ISRE) containing MxA promoter.; format: functional; settings: 30 µM
# [6] = biological target: T4, Tyrosyl-tRNA synthetase, putative (Trypanosoma cruzi (strain CL Brener)) (UniProt Q4DSP6); assay: Trypanosoma cruzi tyrosyl tRNA synthetase (TcYRS) _High Tyrosine SOP; format: functional; settings: 30 µM; further: in the data most compounds retested in dose-response had high values
# T4 sequence (whole entry): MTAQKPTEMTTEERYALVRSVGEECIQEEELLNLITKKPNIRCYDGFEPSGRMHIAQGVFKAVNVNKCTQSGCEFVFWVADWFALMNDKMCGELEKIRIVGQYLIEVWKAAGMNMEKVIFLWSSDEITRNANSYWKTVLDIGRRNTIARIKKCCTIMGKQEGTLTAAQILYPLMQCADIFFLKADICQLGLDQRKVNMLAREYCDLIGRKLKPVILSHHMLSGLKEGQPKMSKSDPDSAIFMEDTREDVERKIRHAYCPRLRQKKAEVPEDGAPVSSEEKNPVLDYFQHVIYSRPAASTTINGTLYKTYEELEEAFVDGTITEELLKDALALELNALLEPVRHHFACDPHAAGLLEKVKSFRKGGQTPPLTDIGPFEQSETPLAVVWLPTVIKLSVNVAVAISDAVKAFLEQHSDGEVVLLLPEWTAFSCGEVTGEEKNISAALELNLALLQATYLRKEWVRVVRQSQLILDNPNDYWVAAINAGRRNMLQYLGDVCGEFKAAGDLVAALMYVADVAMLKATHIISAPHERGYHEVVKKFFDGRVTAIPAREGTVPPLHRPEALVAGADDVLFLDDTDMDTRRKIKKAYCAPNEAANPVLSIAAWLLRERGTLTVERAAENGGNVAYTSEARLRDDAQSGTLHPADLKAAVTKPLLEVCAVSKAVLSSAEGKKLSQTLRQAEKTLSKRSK
# [7] = biological target: T4, Tyrosyl-tRNA synthetase, putative (Trypanosoma cruzi (strain CL Brener)); assay: Trypanosoma cruzi tyrosyl tRNA synthetase (TcYRS) SOP; format: functional; settings: 30 µM
# [8] = biological target: Chromo domain-containing protein 1 (Saccharomyces cerevisiae (strain ATCC 204508 / S288c) (Baker's yeast)) (UniProt P32657); assay: ScCHD-1 Enzyme Inhibition Assay; format: functional; settings: 30 µM; further: in the data most compounds retested in dose-response had high values
# Chain of Chromo domain-containing protein 1 (Saccharomyces cerevisiae (strain ATCC 204508 / S288c) (Baker's yeast)) (P32657 whole entry, the tested form may be a part): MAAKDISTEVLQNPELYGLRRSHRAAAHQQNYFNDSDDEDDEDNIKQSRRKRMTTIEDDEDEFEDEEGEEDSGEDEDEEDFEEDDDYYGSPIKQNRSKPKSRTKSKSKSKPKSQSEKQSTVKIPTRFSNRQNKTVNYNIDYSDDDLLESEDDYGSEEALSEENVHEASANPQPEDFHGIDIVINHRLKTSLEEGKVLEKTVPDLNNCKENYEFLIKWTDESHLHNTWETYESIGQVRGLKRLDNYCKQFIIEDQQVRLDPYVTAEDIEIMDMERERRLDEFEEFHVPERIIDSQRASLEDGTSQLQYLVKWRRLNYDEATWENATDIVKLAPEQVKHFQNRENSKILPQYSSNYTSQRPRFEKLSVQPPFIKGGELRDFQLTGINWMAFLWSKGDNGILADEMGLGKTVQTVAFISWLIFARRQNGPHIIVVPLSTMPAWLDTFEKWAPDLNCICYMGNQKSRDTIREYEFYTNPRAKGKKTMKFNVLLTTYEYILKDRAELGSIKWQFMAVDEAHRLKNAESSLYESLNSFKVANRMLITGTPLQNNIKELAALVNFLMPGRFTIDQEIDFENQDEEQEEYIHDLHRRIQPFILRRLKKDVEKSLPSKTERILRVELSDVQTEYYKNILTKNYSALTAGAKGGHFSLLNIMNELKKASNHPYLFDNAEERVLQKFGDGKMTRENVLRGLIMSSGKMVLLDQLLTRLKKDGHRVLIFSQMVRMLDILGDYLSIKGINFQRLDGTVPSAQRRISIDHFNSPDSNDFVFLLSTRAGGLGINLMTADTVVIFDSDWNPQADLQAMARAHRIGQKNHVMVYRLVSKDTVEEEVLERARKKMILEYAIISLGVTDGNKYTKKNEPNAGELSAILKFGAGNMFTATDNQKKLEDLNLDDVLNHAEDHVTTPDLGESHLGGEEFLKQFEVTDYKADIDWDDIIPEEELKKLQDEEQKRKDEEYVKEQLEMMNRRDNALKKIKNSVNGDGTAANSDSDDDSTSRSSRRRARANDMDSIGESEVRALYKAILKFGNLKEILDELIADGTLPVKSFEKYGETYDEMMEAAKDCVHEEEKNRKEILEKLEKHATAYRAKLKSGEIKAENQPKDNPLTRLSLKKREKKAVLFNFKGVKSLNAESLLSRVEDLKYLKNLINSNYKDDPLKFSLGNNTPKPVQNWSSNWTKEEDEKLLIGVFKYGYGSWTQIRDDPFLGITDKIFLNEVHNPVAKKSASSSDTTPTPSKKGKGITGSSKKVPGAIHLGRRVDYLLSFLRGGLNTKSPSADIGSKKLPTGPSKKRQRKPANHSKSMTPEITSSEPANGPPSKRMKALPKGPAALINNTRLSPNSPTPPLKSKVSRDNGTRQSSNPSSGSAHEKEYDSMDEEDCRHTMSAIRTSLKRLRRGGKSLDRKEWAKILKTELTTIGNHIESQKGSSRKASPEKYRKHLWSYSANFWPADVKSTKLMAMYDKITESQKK
# Chain of Protein translocase subunit SecA (Escherichia coli (strain K12)) (P10408 whole entry): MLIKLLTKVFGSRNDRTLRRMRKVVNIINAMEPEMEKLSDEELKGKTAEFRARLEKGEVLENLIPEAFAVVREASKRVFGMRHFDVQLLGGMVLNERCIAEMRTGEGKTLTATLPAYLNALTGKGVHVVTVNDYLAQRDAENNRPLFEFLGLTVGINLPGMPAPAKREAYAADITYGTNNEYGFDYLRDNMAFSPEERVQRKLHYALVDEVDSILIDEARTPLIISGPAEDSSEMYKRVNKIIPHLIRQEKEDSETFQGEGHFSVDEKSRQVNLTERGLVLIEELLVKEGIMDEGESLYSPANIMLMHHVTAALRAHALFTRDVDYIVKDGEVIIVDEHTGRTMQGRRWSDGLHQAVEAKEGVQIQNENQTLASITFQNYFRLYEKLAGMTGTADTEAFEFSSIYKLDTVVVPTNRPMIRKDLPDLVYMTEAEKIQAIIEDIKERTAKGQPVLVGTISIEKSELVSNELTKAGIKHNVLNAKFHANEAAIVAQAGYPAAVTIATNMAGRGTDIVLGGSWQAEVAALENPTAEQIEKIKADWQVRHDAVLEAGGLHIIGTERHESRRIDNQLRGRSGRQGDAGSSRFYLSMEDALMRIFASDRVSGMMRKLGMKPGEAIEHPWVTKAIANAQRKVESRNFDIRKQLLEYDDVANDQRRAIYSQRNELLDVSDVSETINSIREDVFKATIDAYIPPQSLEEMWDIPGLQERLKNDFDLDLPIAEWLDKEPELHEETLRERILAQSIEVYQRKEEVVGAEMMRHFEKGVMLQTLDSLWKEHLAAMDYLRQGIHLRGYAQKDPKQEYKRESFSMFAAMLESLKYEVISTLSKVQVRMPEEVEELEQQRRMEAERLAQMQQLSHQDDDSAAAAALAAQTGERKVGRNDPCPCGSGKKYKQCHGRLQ
SMILES,Percent Effect [1] [%],Percent Effect [2] [%],Percent Effect [3] [%],Percent Effect (Trypanosoma cruzi) [%],Percent Effect [4] [%],Percent Effect [5] [%],Percent Effect (Homo sapiens) [%],Percent Effect [6] [%],Percent Effect [7] [%],Percent Effect [8] [%]
CCCc1c(C(=O)NC2CCCC2)nnn1-c1ccc(OC)cc1,107,17.3,-6.12,0,6.2,8.37,27,-1.06,7.5,-16.8
CCc1cc(C(=O)N2CCC(Nc3ccc(C)nn3)CC2)sc1C,-4.07,10.7,-0.268,3.61,-4.88,2.8,4.58,5.79,7.69,-9.15
Cc1cc(CN2CCCC2Cn2cncn2)no1 (stereo not given),-4.42,17.9,-10.5,11.9,-2.05,17,0.869,3.35,20.5,-10.5
Cc1cnn(CCNCc2nnc(C3CC3)o2)c1,2.37,26,-7.5,0.746,-8.4,16,32.1,6.86,28.2,-8.53
O=C(NCC1COCc2c(-c3cccnc3)nnn2C1)c1cccs1 (stereo not given),-1.54,9.09,-6.14,-8.28,-12.2,13,4.75,10,10.3,-4.23
CC(C)NC(=O)Nc1ccc(CNCc2cccc(C#N)c2)cc1,2.25,20.8,4.68,0.933,-0.615,6.84,0.521,9.8,28.2,-12.8
CCN(C)c1ncnc2c1CCN(Cc1ccoc1)CC2,-6.65,19.5,-3.79,8.86,-7.69,18.8,-6.57,3.68,15.4,-1.25
CC(C)n1[nH]c(=O)c2c1NC(=O)CC2c1cccnc1 (stereo not given),0.982,13.5,1.14,0.873,1.75,18.7,23.6,3.72,19.5,-3.39
CC(C)CN1CCN(C(=O)NCc2cccnc2-n2cccn2)CC1,-3.93,16,-3.1,-6.02,-2.22,10.4,2.63,5.79,7.69,-11.7
c1ccc2cc(OCCN3CCn4c(nnc4C4CC4)C3)ccc2c1,-5.63,-18.7,-1.64,1.61,-5.32,4.33,-7.36,1.58,-10.3,-10.9
Cc1ccsc1CN(C)Cc1nc2c(cnn2C)c(=O)[nH]1,0.7,15.4,-7.51,0.845,2.05,10.7,27.3,7.18,18.1,-3.14
COC(=O)CC(c1cnn(C)c1)c1oc(C)cc(=O)c1O (stereo not given),-7.67,0,0.282,-5.33,-3.85,6.85,8.46,0.532,0,-1.21
